Most compounds without a hit are left out; they make up all but 11% or so of the library.
hNpr1 antagonist: Natriuretic polypeptide receptor (hNpr1) antagonism - Primary qHTS; HEK293 hNpr1 GloSensor cGMP, ANP-stimulated luminescence; Atrial natriuretic peptide receptor 1 (Homo sapiens), P16066; Potency, µM (series often up to 46.3 µM), for inactives: at the top dose activity change, negative = inhibition, actives largely listed as inhibitors; AID 1347048, 2019; 1.6% of 76,000 active; calls by dose curve; also: nearly all actives have a fitted effect of over 60% in size
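HEK293 cells stably expressing human Npr1 and cGMP GloSensor pGS-40F, loaded 2 h with 2% GloSensor reagent, given compound 30 min at room temperature. Luminescence read before and 20 min after 0.1 nM hNppA.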
NIH3T3 tox: Cytotoxic Profiling in NIH 3T3 Cell Line of Diverse Libraries Using Quantitative High-Throughput Screening; NIH 3T3 viability, CellTiter-Glo ATP luminescence, 48-72 h; Potency, µM (series often up to 96.7 µM), inactives show top-dose activity change, negative = cytotoxicity, hits mostly inhibitors; 4.3% of 94,000 active; also: nearly all actives have a fitted effect of over 55% in size
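Cells were seeded at 400 per well, treated with pin-transferred compound, and kept 48 or 72 hr at 37 °C before CellTiter-Glo addition and luminescence imaging of cellular ATP.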
HEK293 tox: Cytotoxic Profiling in HEK 293 Cell Line of Diverse Libraries Using Quantitative High-Throughput Screening; Potency, µM (top dose mostly 115 µM), inactives show at the highest dose activity change, negative = cytotoxicity, actives largely listed as inhibitors; 6.6% of 94,000 active; HEK 293 viability, ATP luminescence (CellTiter-Glo), 48-72 h; also: nearly all actives have a fitted effect of over 60% in size
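HEK 293 seeded at 250 cells/well receive compound via pintool. After 48 or 72 hr at 37 degree Celsius, 5% CO2 and 95% humidity, CellTiter-Glo is dispensed and luminescence read following 10 min at room temperature.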
Luciferase inh: Firefly luciferase inhibition profiling of diverse chemical library using quantitative high-throughput screening | purified P. pyralis luciferase, luminescence, biochemical | 2.5% of 76,000 active | Potency, µM (highest dose often 115 µM), usual class: inhibitors | Luciferin 4-monooxygenase (Photinus pyralis), P08659 | AID 1347043, 2019; also: nearly all actives have a fitted effect of over 65% in size
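Luminescence read by CCD imaging after purified firefly luciferase (10nM final) was added to substrate buffer holding 10uM D-luciferin and 10uM ATP, pH 7.5, pre-dosed with compound.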
* = called active by the depositor; ! = a repeat was not active; [ ] = another dose, or the depositor's remark. Unless noted, calls follow the shape of the dose curve; as a rule, active = well fitted curve in the direction sought with a large enough effect; inconclusive = small, poorly fitted or top-dose-only effect, or another doubt; inactive = no such curve, though single readings can be large; an effect the other way counts as inactive or inconclusive. % is scaled to controls: 0 for no effect and ±100 for the full control effect; potency is read from the fitted curve at half-maximal effect.

How did CCOc1cc(C(=O)NC2CCN(c3cc(-c4cccs4)[nH]n3)C2)cc(OCC)c1OCC (stereo not given) do in these assays?
hNpr1 antagonist: -4.4%; NIH3T3 tox: inconclusive; HEK293 tox: 44.7µM*; Luciferase inh: inactive

Results for O=C(c1ccoc1)N1CCC(OCCOc2ccccc2)CC1 ?
NIH3T3 tox: -26.2%; HEK293 tox: -29.9%

What do the screens show for `Cn1nc(CN2CCOCC2)c2c1CCN(S(=O)(=O)c1cccc3cccnc13)C2`?
NIH3T3 tox: -12.8%; HEK293 tox: -2.9%

Results for CCOc1ccc(-c2cc3c(=O)n(CCNC(=O)c4ccccc4OC)ccn3n2)cc1 ?
hNpr1 antagonist: -23.7%; NIH3T3 tox: inactive; HEK293 tox: inconclusive; Luciferase inh: 15.8µM*

Results for O=C(c1n[nH]c2ccccc12)N1CCCC1c1nc(CCOCC2CC2)no1 (stereo not given) ?
hNpr1 antagonist: -0.7%; NIH3T3 tox: -9.3%; HEK293 tox: -21.3%; Luciferase inh: inactive

Results for Cc1ccc(C2NC(=O)N(CC(=O)Nc3ccc(Br)cc3F)C3=C2C(=O)OC3)cc1 (stereo not given) ?
hNpr1 antagonist: -22.0%; NIH3T3 tox: inconclusive; HEK293 tox: 35.5µM*; Luciferase inh: inactive

How did COc1cccc(-c2ccc(C(=O)NCCNC(=O)Cc3ccccn3)cc2)c1 do in these assays?
NIH3T3 tox: -15.5%; HEK293 tox: inconclusive

What do the screens show for `CC1Oc2ccc(NC(=O)c3ccc(Cl)c(Cl)c3)cc2CN(Cc2ccccc2F)C1=O` (stereo not given)?
hNpr1 antagonist: -17.6%; NIH3T3 tox: inconclusive; HEK293 tox: inconclusive; Luciferase inh: inactive

What do the screens show for `CC(=O)NCc1nnc2n1C(C(=O)NCc1cccs1)CC2` (stereo not given)?
NIH3T3 tox: -25.4%[138 µM]; HEK293 tox: -18.8%[172 µM]

Results for COc1cccc(C(=O)N2CCC(Cc3nc(C(C)C)no3)CC2)c1 ?
hNpr1 antagonist: -15.9%; NIH3T3 tox: inconclusive; HEK293 tox: inconclusive; Luciferase inh: inactive

How did C#CCNC[C@@H]1C=C(C)[C@H](Cc2nnc(Cc3c[nH]c4ccccc34)o2)C[C@H]1C(C)C do in these assays?
hNpr1 antagonist: -12.7%[70.6 µM]; NIH3T3 tox: inconclusive; HEK293 tox: 50.1µM*; Luciferase inh: inactive

What do the screens show for `COCC1CN(Cc2ccc(C(F)(F)F)cc2)CC12CCNCC2` (stereo not given)?
hNpr1 antagonist: 0.7%; NIH3T3 tox: inconclusive; HEK293 tox: inconclusive; Luciferase inh: inactive

What do the screens show for `O=C(CN1CC(=O)NC1=O)NCc1ccc2[nH]c3c(c2c1)CCCCCC3`?
hNpr1 antagonist: 2.5%; NIH3T3 tox: -9.5%; HEK293 tox: -23.0%; Luciferase inh: inactive

What do the screens show for `Cc1ccc(C)c(-c2cc3c(=O)n(CCNC(=O)c4ccc(C#N)cc4)ccn3n2)c1`?
hNpr1 antagonist: -23.3%; NIH3T3 tox: inconclusive; HEK293 tox: 12.6µM*; Luciferase inh: inactive

What do the screens show for `Cc1nn2c(c1-c1ccccc1[S+](C)(=O)[O-])N(Cc1ccccc1)CCC2`?
hNpr1 antagonist: -1.8%[70.6 µM]; NIH3T3 tox: 10µM*; HEK293 tox: inconclusive; Luciferase inh: inactive

How did COCC1CN(C)CC12CCN(C(=O)CCCc1ccccc1)CC2 (stereo not given) do in these assays?
hNpr1 antagonist: 2.5%; NIH3T3 tox: inconclusive; HEK293 tox: inconclusive; Luciferase inh: inactive

What do the screens show for `CN1C(=O)C2(CCN(Cc3ccc(F)cc3)C2)c2ccccc21` (stereo not given)?
hNpr1 antagonist: 14.4%[70.6 µM]; NIH3T3 tox: inconclusive; HEK293 tox: 70.8µM*; Luciferase inh: inactive

How did CCc1nc2c(c(-c3ccc(Cl)cc3)n1)CN([S+](C)(=O)[O-])CC2 do in these assays?
hNpr1 antagonist: 4.1%[70.6 µM]; NIH3T3 tox: 44.7µM*; HEK293 tox: inactive; Luciferase inh: inactive

What do the screens show for `CN1CCC(C(=O)N2Cc3ccccc3CC3(CCN(Cc4ccncc4)C3)C2)CC1` (stereo not given)?
NIH3T3 tox: inactive; HEK293 tox: 4.3%

Results for O=c1n(-c2ccc(C(F)(F)F)cc2)nc2n1CCN(Cc1cccc3ccccc13)C2 ?
hNpr1 antagonist: -19.3%; NIH3T3 tox: inconclusive; HEK293 tox: 28.2µM*!; Luciferase inh: inactive

Results for COc1ccc(-c2cc(N3CCCC(NC(=O)c4ccc(Br)o4)C3)n[nH]2)cc1 (stereo not given) ?
hNpr1 antagonist: -21.1%; NIH3T3 tox: inconclusive; HEK293 tox: inconclusive; Luciferase inh: 31.6µM*
